Screening data: PubChem BioAssay, National Center for Advancing Translational Sciences (NCATS)
Chronic BCR inh – inhibitors of chronic active B-cell receptor signaling; AID 493014; 340,000 compounds, 0.05% hits; Potency, µM (highest dose often 46.1 µM), for the others: at the top dose activity change, negative = inhibition, actives largely listed as inhibitors; ABC-DLBCL IkBa-CBG/CBR reporter, luminescence ratio, 4 h; active = well fitted inhibition curve with a large enough effect in the signal ratio, with a control signal flat, not every such curve was filed as active; inconclusive = small, poorly fitted or top-dose-only effect, or effect the other way, or a change in a side signal; the % refers to the signal ratio;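 note: plate controls were basal doxycycline-induced cells for no effect and cells given 10 µM MG132 for full effect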
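Cell line TMD8 (human ABC DLBCL), stably expressing tet-inducible CBG68-IkBa fusion and CBR; IMDM/0.5% FBS; cpd up to 46 uM; dox induction, 4 h, 37C/5% CO2; dual luminescence; green/red ratio; MG132 control.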
RORg inh – ROR gamma (mouse) transcription inhibition | Potency, µM (series often up to 53.6 µM), without a hit: top-dose activity change, negative = inhibition, actives largely listed as inhibitors | 310,000 compounds, 5.4% hits | Drosophila S2 Gal4-RORgamma UAS-luciferase reporter, 20 h | AID 2551 | P51450; note: % is set by controls: 0 for no effect and ±100 for the full control effect; nearly all actives have a fitted effect of over 60% in size
Target sequence (P51450 whole entry, looked up, the tested form may be a part): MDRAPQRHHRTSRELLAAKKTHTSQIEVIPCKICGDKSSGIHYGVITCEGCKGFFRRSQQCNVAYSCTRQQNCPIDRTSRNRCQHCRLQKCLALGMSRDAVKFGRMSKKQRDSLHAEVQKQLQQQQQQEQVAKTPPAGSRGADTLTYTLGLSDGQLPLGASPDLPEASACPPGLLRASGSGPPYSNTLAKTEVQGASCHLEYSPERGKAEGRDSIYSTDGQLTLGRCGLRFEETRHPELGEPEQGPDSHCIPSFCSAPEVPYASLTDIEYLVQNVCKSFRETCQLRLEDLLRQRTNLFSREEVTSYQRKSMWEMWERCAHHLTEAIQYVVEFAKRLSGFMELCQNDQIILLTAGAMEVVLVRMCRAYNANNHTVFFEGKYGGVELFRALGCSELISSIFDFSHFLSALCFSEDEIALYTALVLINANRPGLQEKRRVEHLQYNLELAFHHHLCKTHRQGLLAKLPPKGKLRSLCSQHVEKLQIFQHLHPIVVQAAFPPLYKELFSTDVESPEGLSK
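In this cell-based reporter format, copper sulfate (700 uM final) drives Gal4–ROR gamma fusion expression from a metallothionein promoter in Drosophila Schneider cells; compounds preincubated 1 hr, reporter read after 20 hr at ambient temperature.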
Integrin act MD – activates integrin-mediated alleviation for muscular dystrophy | alpha7betagal myoblasts, beta-gal FDG fluorescence, 48 h | Potency, µM (series often up to 38.3 µM), inactives show at the top dose activation, most hits filed as activators | 350,000 compounds, 0.064% hits | AID 624291;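 note: 100% = response of the positive control SU9516; nearly all actives have a fitted effect of over 60% in size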
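alpha7betagal+/- myoblasts (passage 13, 250/well) treated 48 h at 37C with compounds at 1:260 dilution of DMSO stock. Lysed, then beta-galactosidase activity read as FDG fluorescence (ex 480/em 540) after 30 min, with pre-read for autofluorescence.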
uPA generation – blocks generation of uPA at the cell surface; 330,000 compounds, 0.31% hits; Potency, µM (highest dose often 38.3 µM), inactives show at the highest dose activity change, negative = inhibition, most hits filed as inhibitors; AID 540303; cell surface uPA generation assay, qHTS; active = well fitted inhibition curve with a large enough effect; inconclusive = small, poorly fitted or top-dose-only effect; inactive = no such curve, though single readings can be large or run the other way; tested in mouse RAW 264.7 cells; note: % is set by controls: 0 for no effect and ±100 for the full control effect; nearly all actives have a fitted effect of over 55% in size
Mito fusion yeast – blocks mitochondrial division or promotes mitochondrial fusion. S. cerevisiae fusion-defective mutant growth rescue, CellTiterGlo 48 h. Potency, µM (top dose mostly 46.1 µM), for the others: at the top dose growth rescue (activation), actives largely listed as activators. 320,000 compounds, 0.23% hits. AID 485298; note: % of control where 0% means no effect; nearly all actives have a fitted effect of over 45% in size
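S. cerevisiae fusion-defective temperature-sensitive mutants (e.g. fzo1-1, mgm1-5) grown 48 h at 37C in YPEG (ethanol/glycerol non-fermentable) medium with 23 nl compound per well; growth rescue read as CellTiterGlo luminescence.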
Gal4-VP16 FLuc – inhibits Gal4-VP16 luciferase reporter, ROR gamma counter-screen; Drosophila S2 Gal4-VP16 UAS-luciferase, luminescence, 20 h; Potency, µM (series often up to 53.6 µM), for inactives: at the highest dose activity, negative = inhibition, most hits filed as inhibitors; 310,000 compounds, 3.5% hits; AID 2546;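 note: Gal4-VP16 expression switched on by copper sulfate through the metallothionein promoter; % is set by controls: 0 for no effect and ±100 for the full control effect; nearly all actives have a fitted effect of over 50% in size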
The depositor's hits bear a star; ? = inconclusive; · = no result given; ! = not confirmed by another sample; [ ] = remark or other dose. The list is not random: actives were taken first. Their share in the collection is about 5.5%. Unless noted, calls come from the whole dose curve; as a rule, active = well fitted curve in the direction sought with a large enough effect; inconclusive = small, poorly fitted or top-dose-only effect, or another doubt; inactive = no such curve, though single readings can be large; an effect the other way counts as inactive or inconclusive. Potency is the fitted concentration of half-maximal effect.

SMILES | Chronic BCR inh | RORg inh | Integrin act MD | uPA generation | Mito fusion yeast | Gal4-VP16 FLuc
CC(C)OCCCN1C=C2C(=O)C(C)(OC(=O)CCc3ccccc3)C(=O)C=C2C=C1c1ccc(C#N)cc1 (stereo not given) | ? | 12% | -14% | -7% | -1% | 10%
O=C1CCC(C(=O)OC(C(=O)c2c[nH]c3ccccc23)c2ccccc2)=NN1 (stereo not given) | -4% | 33%[10 µM] | -24% | 12% | -1% | 7.1µM*
COc1cc(Cl)ccc1OCc1cc(C(=O)N(C)Cc2cccc3cnccc23)no1 | 3% | 40% | -41% | -5% | -4% | -15%
OCc1cn(-c2ccccc2)nc1-c1cc2ccccc2o1 | ? | ? | -8% | -6% | 9% | 11µM*
NC(=O)c1nsc(C(=O)N(c2ccccc2)C(C(=O)NCc2ccc(F)cc2)c2ccc(O)cc2)c1N (stereo not given) | -26% | -2% | 2.2µM* | 2% | -2% | -1%
CN(c1ccccc1)S(=O)(=O)c1ccc(NC(=O)c2ccccc2)cc1 | 1% | ? | 17% | 4% | 22µM* | -17%
Cc1cc(OCCCCCn2ccnc2)cc(C)c1Cl | -28% | 24% | -27% | 2% | 32% | 5%
N#C/C(=C/c1ccc(N2CCCCCC2)o1)c1ccc(F)cc1 | · | · | -39% | -15% | · | ·
COC(=O)c1nn(-c2ccc3c(c2)OCO3)cc1O | -7% | -21% | 15% | · | 0% | -26%
CCOC(=O)C1(CCCc2ccccc2)CCN(S(C)(=O)=O)CC1 | -4% | ? | -12% | -5% | -2% | -30%
CCS(=O)(=O)N1CCC(C(=O)Nc2cc(C)ccc2O)CC1 | 1% | 14% | 9% | ? | -2% | -11%
CCOC(=O)c1sc(NC(=O)CCc2ccccc2)nc1C | ? | -17% | -22% | 4.5µM* | 1% | 1%
CCOC(=O)/C=C1/N(C)c2ccccc2C1(C)C | -2% | -12% | 12% | 4% | -2% | -4%
FC(F)Sc1nc2ccccc2[nH]1 | -20% | 13µM* | -3% | 2% | -6% | ?
O=C(N/C(=C\c1ccccc1)C(=O)N1CCCCC1)c1ccc(Br)o1 | 3% | 9% | 3% | 2% | 4% | -4%
COc1ccc(C(CNC(=O)CCNC(=O)c2ccc(Br)cc2)N2CCOCC2)cc1 (stereo not given) | -10% | · | -7% | 2% | -2% | ·
COc1ccc(NC(=S)NC(=O)/C=C/c2ccccc2)cc1 | 1% | 7.1µM* | -40% | 1% | -16% | 7.1µM*
O=C1Nc2ccccc2/C1=C\C(=O)c1ccccc1 | ? | 13µM* | -72% | ? | -38% | ?
O=C(Nc1nc(-c2ccccc2)cs1)Nc1ccc(F)cc1F | -4% | -4% | -34% | 9% | ? | -2%
CCc1nnc(NC(=O)c2ccc(S(=O)(=O)N(C)c3ccccc3)cc2)o1 | -4% | 0.45µM* | -29% | ? | 19% | 0.56µM*
CC(C)Cc1ccc(C(C)C(=O)Nc2cccnc2)cc1 (stereo not given) | 0% | 30%[1.91 µM] | -8% | -4% | 8% | ?
CC1CCC(NC(=O)c2ccc3c(c2)N(Cc2ccccc2F)C(=O)c2ccccc2S3)CC1 (stereo not given) | -8% | · | · | · | · | ·
CC(=O)c1c(C)[nH]c(C(=O)OCc2ccccc2)c1C | ? | 14% | ? | -8% | ? | -14%
N#Cc1c(-c2ccco2)c2c([nH]c1=S)CCCC2 | 17% | 9% | 11% | 3% | 1% | -1%
COc1cc2c(cc1NC(=O)COCC(=O)O)oc1ccccc12 | ? | 2% | -18% | 6% | 9% | -10%
SMILES | Chronic BCR inh | RORg inh | Integrin act MD | uPA generation | Mito fusion yeast | Gal4-VP16 FLuc
O=[N+]([O-])c1ccc(Sc2cccc3cccnc23)cc1 | ? | 33% | -12% | 9% | 6% | -17%
Cc1nn(CC(=O)NCCCN2C(C)CCCC2C)c(=O)c2cc3occc3n12 (stereo not given) | 2% | -23% | -4% | 0% | 4% | -3%
Cc1ccc(NC(=S)N=Nc2c(O)n(C)c3ccc(S(=O)(=O)N4CCOCC4)cc23)cc1 | ? | 0.71µM* | -2% | -6% | 0% | 1µM*
N#Cc1ccc(CN2CCC3(CCNCC3)CC2)cc1 | · | -6% | · | · | · | 4%
CCCC[C@@]1(C2CCCC2)Cc2cc(OCC(=O)O)c(Cl)c(Cl)c2C1=O | ? | · | · | -2% | 21µM*! | ·
C[C@@]12C(=O)OC(=O)[C@@]1(C)C1CCC2O1 | · | 14µM* | · | · | · | 5µM*
O=C(NC(c1cccnc1)C(F)(F)F)c1cc(COc2ccc3c(c2)CCCC3)on1 (stereo not given) | -1% | ? | -38% | ? | 4% | 7.1µM*
CCOC(=O)C1(CCCc2ccccc2)CCN(Cc2nccn2CC)CC1 | 5% | 4µM* | -44% | 2% | -8% | ?
CCN(CC)C[C@@H](O)CN1CCCCc2nc(C)c(C)cc21 | · | 1%[10 µM] | · | · | · | -8%[10 µM]
O=C(/C=C/c1ccccc1)Nc1cccc(C(=O)N2CCCC2)c1 | · | · | -15% | -15% | · | ·
CN1CCN(c2ncc3nc(-c4ccc(Cl)cc4)c(=O)n(C)c3n2)CC1 | · | -14% | · | · | · | -3%
Cc1ccc(S(=O)(=O)N2CCN(C(=O)c3ccc([N+](=O)[O-])cc3)C2)cc1 | ? | -4% | -15% | -11% | 4% | -7%
O=C(COc1ccccc1)Nc1ncn[nH]1 | 7% | -1% | -2% | 6% | 27% | -12%
Cc1ccc(C(=O)OCC(=O)N2CCNC2=O)c(C)c1 | -4% | · | 20% | -2% | -1% | ·
COc1ccc(-c2noc(CCCC(=O)Nc3ccc(C(N)=O)cc3)n2)cc1 | ? | 1.6µM* | -10% | · | 3% | 2.5µM*
CC(C)NC(=O)CN1CCN(C(=O)CCl)CC1 | 1% | -7% | 7.1µM* | · | -2% | 3%
Cc1ccc(N2CCN(c3ccc(NCc4nc5ccccc5n4C)cc3)CC2)cc1 | 1% | 11µM* | -38% | -8% | 3% | -3%
CC(=O)N1CCC2(CC1)CCN(c1cccc(-c3ccccc3)c1)CC2 | · | 29% | · | · | · | -10%
Cc1ccccc1NC(=O)CCN1CCN(C)CC1 | 4% | 10µM* | 36% | -2% | 3% | -10%
COc1ncnc2c1NC1=C(S2)C(=NCCC(=O)O)CC(C)(C)C1 | 12% | ? | 1% | -1% | 0% | 18µM*
CCC(=O)Nc1cccc(NC(=S)NC(=O)c2ccc(C)cc2)c1 | 1% | -11% | -14% | ? | -5% | 7%
Cc1ccc(-c2ccccc2NC(=O)C2C3C=CC(C3)C2C(=O)O)o1 (stereo not given) | -1% | 4.5µM* | -7% | -2% | -20% | 4.5µM*
